Assay results published in PubChem BioAssay AID1159580 (chemical genetic matrix, 2015).
“And” between values parts separate entries of the source, which are not always exact repeats. Equal values may be shown once. Out of some 5,500 compounds screened, about 2,000 (36%) were called active. About 18% were inconclusive and are not listed. Cut-off read from the data, not from the text of the source: active = normalized growth mostly below about 0.91 (no sharp cut-off); inconclusive = no clear call, values can overlap the other calls; inactive = mostly above about 0.92. The list shows a part of the results.

Experiment: chemical genetic growth profiling, strain panel (AID 1159580);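 note: tested at 20 µM; growth read once vehicle control cultures reached saturation at 30 °C; 1 = growth at the plate median or of vehicle wells; lower values mean less growth of the strain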
Details: S. cerevisiae deletion strains, growth OD

Measured: normalized growth

CCCCCCCCNC(C)C(O)c1ccc(SC(C)C)cc1 (stereo not drawn)
inactive: locus YHR079C, strain IRE1, stronger effect = lower value 0.911 | locus YIL125W, strain kgd1, stronger effect = lower value 1 | locus YJR066W, strain TOR1, stronger effect = lower value 0.885
active: locus YAL021C, strain ccr4, stronger effect = lower value 0.0594 | locus YAL026C, strain drs2, stronger effect = lower value 0.0595 | locus YAL030W, strain snc1, stronger effect = lower value 0.0546 | locus YBL061C, strain skt5, stronger effect = lower value 0.0571 | locus YBR009C, strain hhf1, stronger effect = lower value 0.0563 | locus YBR021W, strain FUR4, stronger effect = lower value 0.0834 | locus YBR023C, strain chs3, stronger effect = lower value 0.0584 | locus YBR171W, strain sec66, stronger effect = lower value 0.0741 | locus YBR229C, strain ROT2, stronger effect = lower value 0.0441 | locus YBR231C, strain swc5, stronger effect = lower value 0.0585 | locus YBR279W, strain paf1, stronger effect = lower value 0.0682 | locus YCL011C, strain gbp2, stronger effect = lower value 0.055 | locus YCL016C, strain dcc1, stronger effect = lower value 0.0618 | locus YCL029C, strain bik1, stronger effect = lower value 0.0564 | locus YCL069W, strain vba3, stronger effect = lower value 0.0585 | locus YCR088W, strain abp1, stronger effect = lower value 0.0581 | locus YDL005C, strain med2, stronger effect = lower value 0.0745 | locus YDL035C, strain GPR1, stronger effect = lower value 0.0475 | locus YDL040C, strain nat1, stronger effect = lower value 0.0579 | locus YDL074C, strain BRE1, stronger effect = lower value 0.0735 | locus YDL101C, strain DUN1, stronger effect = lower value 0.0522 | locus YDL134C, strain PPH21, stronger effect = lower value 0.047 | locus YDL185W, strain tfp1, stronger effect = lower value 0.262 | locus YDL192W, strain arf1, stronger effect = lower value 0.0576 | locus YDR001C, strain nth1, stronger effect = lower value 0.06 | locus YDR069C, strain doa4, stronger effect = lower value 0.0584 | locus YDR101C, strain arx1, stronger effect = lower value 0.0541 | locus YDR137W, strain rgp1, stronger effect = lower value 0.0948 | locus YDR150W, strain NUM1, stronger effect = lower value 0.0542 | locus YDR159W, strain sac3, stronger effect = lower value 0.0734 | locus YDR162C, strain NBP2, stronger effect = lower value 0.0459 | locus YDR195W, strain ref2 0.0984 | locus YDR297W, strain sur2, stronger effect = lower value 0.0553 | locus YDR318W, strain mcm21, stronger effect = lower value 0.0585 | locus YDR334W, strain swr1, stronger effect = lower value 0.0597 | locus YDR335W, strain msn5, stronger effect = lower value 0.0583 | locus YDR388W, stronger effect = lower value 0.054 | locus YDR392W, strain spt3, stronger effect = lower value 0.0655 | locus YDR502C, strain sam2, stronger effect = lower value 0.056 | locus YEL003W, strain gim4, stronger effect = lower value 0.0594 | locus YEL037C, strain rad23, stronger effect = lower value 0.0554 | locus YEL061C, strain CIN8 (second series), stronger effect = lower value 0.0597 | locus YEL061C, strain CIN8, stronger effect = lower value 0.0482 | locus YER015W, strain faa2, stronger effect = lower value 0.0595 | locus YER016W, strain bim1, stronger effect = lower value 0.0591 | locus YER110C, stronger effect = lower value 0.0696 | locus YER111C, strain swi4, stronger effect = lower value 0.0814 | locus YER155C, strain BEM2 (second series), stronger effect = lower value 0.0808 | locus YER155C, strain BEM2, stronger effect = lower value 0.0577 | locus YER167W, strain BCK2, stronger effect = lower value 0.0469 | locus YFR010W, strain ubp6, stronger effect = lower value 0.0616 | locus YGL078C, strain dbp3, stronger effect = lower value 0.902 | locus YGL086W, strain mad1, stronger effect = lower value 0.0521 | locus YGL167C, strain pmr1, stronger effect = lower value 0.077 | locus YGL173C, strain kem1, stronger effect = lower value 0.0661 | locus YGL227W, strain vid30, stronger effect = lower value 0.06 | locus YGL240W, strain doc1, stronger effect = lower value 0.0665 | locus YGL248W, strain PDE1, stronger effect = lower value 0.0436 | locus YGL253W, strain hxk2, stronger effect = lower value 0.0517 | locus YGR135W, strain pre9, stronger effect = lower value 0.0567 | locus YGR252W, strain gcn5, stronger effect = lower value 0.109 | locus YHR013C, strain ard1, stronger effect = lower value 0.0967 | locus YHR027C, strain rpn1, stronger effect = lower value 0.0609 | locus YHR079C, strain IRE1 (second series), stronger effect = lower value 0.0545 | locus YHR094C, strain hxt1, stronger effect = lower value 0.0553 | locus YHR129C, strain ARP1, stronger effect = lower value 0.0538 | locus YHR142W, strain chs7, stronger effect = lower value 0.0639 | locus YHR200W, strain rpn10, stronger effect = lower value 0.0572 | locus YIL066C, strain RNR3, stronger effect = lower value 0.0459 | locus YIL073C, strain SPO22, stronger effect = lower value 0.102 | locus YIR030C, strain dcg1, stronger effect = lower value 0.0568 | locus YJL092W, strain hpr5, stronger effect = lower value 0.0567 | locus YJL095W, strain BCK1 (second series), stronger effect = lower value 0.0551 | locus YJL095W, strain BCK1, stronger effect = lower value 0.0554 and 0.787 | locus YJL115W, strain asf1, stronger effect = lower value 0.069 | locus YJL129C, strain trk1, stronger effect = lower value 0.0791 | locus YJL134W, strain LCB3, stronger effect = lower value 0.0468 | locus YJL154C, strain vps35, stronger effect = lower value 0.0585 | locus YJL164C, strain tpk1, stronger effect = lower value 0.0551 | locus YJL166W, strain qcr8, stronger effect = lower value 0.0569 | locus YJL168C, strain set2, stronger effect = lower value 0.0547 | locus YJL187C, strain SWE1 (second series), stronger effect = lower value 0.0448 | locus YJR043C, strain POL32, stronger effect = lower value 0.0599 | locus YJR075W, strain HOC1, stronger effect = lower value 0.0593
0.0483 (active) and 0.892 (inactive): locus YHR030C, strain SLT2, stronger effect = lower value
